# From PubChem BioAssay AID1159580 (chemical genetic matrix, 2015)
# Several values for one entry are separate records, joined by “and”; a condition that tells them apart may be missing. Equal values may be shown once. Hit rate of the full screen: of about 5,500 compounds, about 2,000 (36%) were called active. Not shown: some 18% with an inconclusive outcome. Rule as the data show it: active = normalized growth mostly below about 0.91 (no sharp cut-off); inconclusive = no clear call, values can overlap the other calls; inactive = mostly above about 0.92. Some of the results follow.
# Experiment: chemical genetic growth profiling, strain panel (AID 1159580);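 also: tested at 20 µM; growth read once vehicle control cultures reached saturation at 30 °C; 1 = growth at the plate median or of vehicle wells; lower values mean less growth of the strain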
# Conditions: S. cerevisiae deletion strains, growth OD
structure (smiles),measurement,setting,value
CC[C@@]1(O)C[C@H](O[C@H]2C[C@H](N(C)C)[C@H](O)[C@H](C)O2)c2c(cc3c(c2O)C(=O)c2c(O)ccc(O)c2C3=O)[C@H]1C(=O)OC,normalized growth,"locus YAL021C, strain ccr4, stronger effect = lower value",0.83 (active)
same,normalized growth,"locus YAL026C, strain drs2, stronger effect = lower value",0.813 (active)
same,normalized growth,"locus YAL030W, strain snc1, stronger effect = lower value",0.919 (active)
same,normalized growth,"locus YBL061C, strain skt5, stronger effect = lower value",0.875 (active)
same,normalized growth,"locus YBR009C, strain hhf1, stronger effect = lower value",0.924 (inactive)
same,normalized growth,"locus YBR021W, strain FUR4, stronger effect = lower value",0.143 (active)
same,normalized growth,"locus YBR023C, strain chs3, stronger effect = lower value",1.52 [resistant] (active)
same,normalized growth,"locus YBR171W, strain sec66, stronger effect = lower value",1.03 (inactive)
same,normalized growth,"locus YBR229C, strain ROT2, stronger effect = lower value",0.152 (active)
same,normalized growth,"locus YBR231C, strain swc5, stronger effect = lower value",0.794 (active)
same,normalized growth,"locus YBR279W, strain paf1, stronger effect = lower value",0.901 (active)
same,normalized growth,"locus YCL011C, strain gbp2, stronger effect = lower value",0.0988 (active)
same,normalized growth,"locus YCL016C, strain dcc1, stronger effect = lower value",0.893 (active)
same,normalized growth,"locus YCL029C, strain bik1, stronger effect = lower value",0.205 (active)
same,normalized growth,"locus YCL069W, strain vba3, stronger effect = lower value",0.948 (inactive)
same,normalized growth,"locus YCR088W, strain abp1, stronger effect = lower value",0.954 (inactive)
same,normalized growth,"locus YDL005C, strain med2, stronger effect = lower value",1.03 (inactive)
same,normalized growth,"locus YDL035C, strain GPR1, stronger effect = lower value",0.0755 (active)
same,normalized growth,"locus YDL040C, strain nat1, stronger effect = lower value",0.962 (inactive)
same,normalized growth,"locus YDL074C, strain BRE1, stronger effect = lower value",0.141 (active)
same,normalized growth,"locus YDL101C, strain DUN1, stronger effect = lower value",0.0945 (active)
same,normalized growth,"locus YDL134C, strain PPH21, stronger effect = lower value",0.0874 (active)
same,normalized growth,"locus YDL185W, strain tfp1, stronger effect = lower value",0.956 (inactive)
same,normalized growth,"locus YDL192W, strain arf1, stronger effect = lower value",0.106 (active)
same,normalized growth,"locus YDR001C, strain nth1, stronger effect = lower value",0.932 (inactive)
same,normalized growth,"locus YDR069C, strain doa4, stronger effect = lower value",0.68 (active)
same,normalized growth,"locus YDR101C, strain arx1, stronger effect = lower value",0.18 (active)
same,normalized growth,"locus YDR137W, strain rgp1, stronger effect = lower value",0.703 (active)
same,normalized growth,"locus YDR150W, strain NUM1, stronger effect = lower value",0.112 (active)
same,normalized growth,"locus YDR159W, strain sac3, stronger effect = lower value",0.906 (inactive)
same,normalized growth,"locus YDR162C, strain NBP2, stronger effect = lower value",0.0578 (active)
same,normalized growth,"locus YDR195W, strain ref2",1.05 (inactive)
same,normalized growth,"locus YDR297W, strain sur2, stronger effect = lower value",0.873 (active)
same,normalized growth,"locus YDR318W, strain mcm21, stronger effect = lower value",0.125 (active)
same,normalized growth,"locus YDR334W, strain swr1, stronger effect = lower value",0.816 (active)
same,normalized growth,"locus YDR335W, strain msn5, stronger effect = lower value",0.854 (active)
same,normalized growth,"locus YDR388W, stronger effect = lower value",0.0868 (active)
same,normalized growth,"locus YDR392W, strain spt3, stronger effect = lower value",0.823 (inactive)
same,normalized growth,"locus YDR502C, strain sam2, stronger effect = lower value",0.125 (active)
same,normalized growth,"locus YEL003W, strain gim4, stronger effect = lower value",0.942 (inactive)
same,normalized growth,"locus YEL037C, strain rad23, stronger effect = lower value",0.874 (active)
same,normalized growth,"locus YEL061C, strain CIN8 (second series), stronger effect = lower value",0.879 (active)
same,normalized growth,"locus YEL061C, strain CIN8, stronger effect = lower value",0.071 (active)
same,normalized growth,"locus YER015W, strain faa2, stronger effect = lower value",0.821 (active)
same,normalized growth,"locus YER016W, strain bim1, stronger effect = lower value",0.954 (inactive)
same,normalized growth,"locus YER110C, stronger effect = lower value",0.559 (active)
same,normalized growth,"locus YER111C, strain swi4, stronger effect = lower value",0.767 (active)
same,normalized growth,"locus YER155C, strain BEM2 (second series), stronger effect = lower value",0.848 (active)
same,normalized growth,"locus YER155C, strain BEM2, stronger effect = lower value",0.144 (active)
same,normalized growth,"locus YER167W, strain BCK2, stronger effect = lower value",0.0725 (active)
same,normalized growth,"locus YFR010W, strain ubp6, stronger effect = lower value",0.813 (active)
same,normalized growth,"locus YGL078C, strain dbp3, stronger effect = lower value",0.973 (inactive)
same,normalized growth,"locus YGL086W, strain mad1, stronger effect = lower value",0.281 (active)
same,normalized growth,"locus YGL167C, strain pmr1, stronger effect = lower value",0.955 (inactive)
same,normalized growth,"locus YGL173C, strain kem1, stronger effect = lower value",0.716 (active)
same,normalized growth,"locus YGL227W, strain vid30, stronger effect = lower value",1.02 (inactive)
same,normalized growth,"locus YGL240W, strain doc1, stronger effect = lower value",0.966 (inactive)
same,normalized growth,"locus YGL248W, strain PDE1, stronger effect = lower value",0.0787 (active)
same,normalized growth,"locus YGL253W, strain hxk2, stronger effect = lower value",0.86 (active)
same,normalized growth,"locus YGR078C, strain PAC10, stronger effect = lower value",0.0806 (active)
same,normalized growth,"locus YGR135W, strain pre9, stronger effect = lower value",0.0948 (active)
same,normalized growth,"locus YGR252W, strain gcn5, stronger effect = lower value",0.225 (active)
same,normalized growth,"locus YHR013C, strain ard1, stronger effect = lower value",0.935 (inactive)
same,normalized growth,"locus YHR027C, strain rpn1, stronger effect = lower value",0.812 (active)
same,normalized growth,"locus YHR030C, strain SLT2, stronger effect = lower value",0.113 (active) and 0.995 (inactive)
same,normalized growth,"locus YHR079C, strain IRE1 (second series), stronger effect = lower value",0.477 (active)
same,normalized growth,"locus YHR079C, strain IRE1, stronger effect = lower value",0.987 (inactive)
same,normalized growth,"locus YHR094C, strain hxt1, stronger effect = lower value",0.402 (active)
same,normalized growth,"locus YHR129C, strain ARP1, stronger effect = lower value",0.0918 (active)
same,normalized growth,"locus YHR142W, strain chs7, stronger effect = lower value",0.745 (active)
same,normalized growth,"locus YHR200W, strain rpn10, stronger effect = lower value",0.0997 (active)
same,normalized growth,"locus YIL066C, strain RNR3, stronger effect = lower value",0.073 (active)
same,normalized growth,"locus YIL073C, strain SPO22, stronger effect = lower value",0.134 (active)
same,normalized growth,"locus YIL125W, strain kgd1, stronger effect = lower value",0.959 (inactive)
same,normalized growth,"locus YIR030C, strain dcg1, stronger effect = lower value",0.179 (active)
same,normalized growth,"locus YJL092W, strain hpr5, stronger effect = lower value",0.905 (active)
same,normalized growth,"locus YJL095W, strain BCK1 (second series), stronger effect = lower value",0.877 (active)
same,normalized growth,"locus YJL095W, strain BCK1, stronger effect = lower value",0.121 (active) and 0.997 (inactive)
same,normalized growth,"locus YJL115W, strain asf1, stronger effect = lower value",0.947 (inactive)
same,normalized growth,"locus YJL129C, strain trk1, stronger effect = lower value",1.05 (inactive)
same,normalized growth,"locus YJL134W, strain LCB3, stronger effect = lower value",0.167 (active)
same,normalized growth,"locus YJL154C, strain vps35, stronger effect = lower value",0.929 (inactive)
same,normalized growth,"locus YJL164C, strain tpk1, stronger effect = lower value",0.832 (active)
same,normalized growth,"locus YJL166W, strain qcr8, stronger effect = lower value",0.875 (active)
same,normalized growth,"locus YJL168C, strain set2, stronger effect = lower value",0.272 (active)
same,normalized growth,"locus YJL187C, strain SWE1 (second series), stronger effect = lower value",0.0876 (active)
same,normalized growth,"locus YJR043C, strain POL32, stronger effect = lower value",0.113 (active)
